Where “and” joins values, the source holds several entries; their conditions need not be identical. Identical values can stand only once. Screen size: about 5,500 compounds; about 2,000 (36%) were called active. Another 18% or so got no clear call; they are omitted. No stated cut-off is given here; in the data, active means normalized growth mostly below about 0.91 (no sharp cut-off); inconclusive means no clear call, values can overlap the other calls; inactive means mostly above about 0.92. The list shows a part of the results.
Assay: chemical genetic growth profiling, strain panel (AID 1159580);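 further: tested at 20 µM; growth read once vehicle control cultures reached saturation at 30 °C; 1 = growth at the plate median or of vehicle wells; lower values mean less growth of the strain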
Settings: S. cerevisiae deletion strains, growth OD

Measured: normalized growth

CN[C@H](CC(=O)O)C(=O)O
inactive: locus YAL013W, strain DEP1, active compounds read low 0.983 | locus YAL021C, strain ccr4, active compounds read low 0.988 | locus YAL026C, strain drs2, active compounds read low 1.02 | locus YAL030W, strain snc1, active compounds read low 1.01 | locus YBL061C, strain skt5, active compounds read low 1.02 | locus YBR009C, strain hhf1, active compounds read low 1.01 | locus YBR021W, strain FUR4, active compounds read low 1.02 | locus YBR023C, strain chs3, active compounds read low 1.03 | locus YBR171W, strain sec66, active compounds read low 1.01 | locus YBR229C, strain ROT2, active compounds read low 0.998 | locus YBR231C, strain swc5, active compounds read low 1.02 | locus YBR279W, strain paf1, active compounds read low 1.01 | locus YCL011C, strain gbp2, active compounds read low 1.03 | locus YCL016C, strain dcc1, active compounds read low 1.02 | locus YCL029C, strain bik1, active compounds read low 0.985 | locus YCL061C, strain MRC1, active compounds read low 1 | locus YCL069W, strain vba3, active compounds read low 1.01 | locus YCR088W, strain abp1, active compounds read low 1.02 | locus YDL005C, strain med2, active compounds read low 1.03 | locus YDL035C, strain GPR1, active compounds read low 0.989 | locus YDL040C, strain nat1, active compounds read low 1.02 | locus YDL074C, strain BRE1, active compounds read low 1.04 | locus YDL101C, strain DUN1, active compounds read low 0.995 | locus YDL134C, strain PPH21, active compounds read low 0.987 | locus YDL185W, strain tfp1, active compounds read low 0.968 | locus YDL192W, strain arf1, active compounds read low 0.967 | locus YDR001C, strain nth1, active compounds read low 1.03 | locus YDR069C, strain doa4, active compounds read low 1.02 | locus YDR101C, strain arx1, active compounds read low 1.03 | locus YDR137W, strain rgp1, active compounds read low 0.967 | locus YDR159W, strain sac3, active compounds read low 1.03 | locus YDR162C, strain NBP2, active compounds read low 0.964 | locus YDR195W, strain ref2 1.05 | locus YDR297W, strain sur2, active compounds read low 1.02 | locus YDR318W, strain mcm21, active compounds read low 0.98 | locus YDR334W, strain swr1, active compounds read low 1.01 | locus YDR335W, strain msn5, active compounds read low 1.01 | locus YDR388W, active compounds read low 0.972 | locus YDR392W, strain spt3, active compounds read low 0.969 | locus YDR502C, strain sam2, active compounds read low 0.989 | locus YEL003W, strain gim4, active compounds read low 1.01 | locus YEL037C, strain rad23, active compounds read low 1.02 | locus YEL061C, strain CIN8 (second series), active compounds read low 1.03 | locus YEL061C, strain CIN8, active compounds read low 0.994 | locus YER015W, strain faa2, active compounds read low 1.02 | locus YER016W, strain bim1, active compounds read low 1.02 | locus YER110C, active compounds read low 0.945 | locus YER111C, strain swi4, active compounds read low 1.02 | locus YER155C, strain BEM2 (second series), active compounds read low 1.06 | locus YER155C, strain BEM2, active compounds read low 1 | locus YER167W, strain BCK2, active compounds read low 0.998 | locus YFR010W, strain ubp6, active compounds read low 1.03 | locus YGL078C, strain dbp3, active compounds read low 0.975 | locus YGL086W, strain mad1, active compounds read low 1.02 | locus YGL167C, strain pmr1, active compounds read low 1.01 | locus YGL173C, strain kem1, active compounds read low 1.01 | locus YGL227W, strain vid30, active compounds read low 1.03 | locus YGL240W, strain doc1, active compounds read low 1.04 | locus YGL248W, strain PDE1, active compounds read low 0.996 | locus YGL253W, strain hxk2, active compounds read low 1.02 | locus YGR135W, strain pre9, active compounds read low 0.923 | locus YGR252W, strain gcn5, active compounds read low 0.979 | locus YHR013C, strain ard1, active compounds read low 1.04 | locus YHR027C, strain rpn1, active compounds read low 1.02 | locus YHR030C, strain SLT2, active compounds read low 0.991 and 1.03 | locus YHR079C, strain IRE1 (second series), active compounds read low 0.992 | locus YHR079C, strain IRE1, active compounds read low 1.04 | locus YHR094C, strain hxt1, active compounds read low 0.981 | locus YHR129C, strain ARP1, active compounds read low 0.995 | locus YHR142W, strain chs7, active compounds read low 1.03 | locus YHR200W, strain rpn10, active compounds read low 0.98 | locus YIL066C, strain RNR3, active compounds read low 1 | locus YIL073C, strain SPO22, active compounds read low 0.913 | locus YIL125W, strain kgd1, active compounds read low 1 | locus YIR030C, strain dcg1, active compounds read low 0.983 | locus YJL092W, strain hpr5, active compounds read low 1.01 | locus YJL095W, strain BCK1 (second series), active compounds read low 1.02 | locus YJL095W, strain BCK1, active compounds read low 1.01 and 1.06 | locus YJL115W, strain asf1, active compounds read low 1.03 | locus YJL129C, strain trk1, active compounds read low 1.09 | locus YJL134W, strain LCB3, active compounds read low 0.993 | locus YJL154C, strain vps35, active compounds read low 1.02 | locus YJL164C, strain tpk1, active compounds read low 0.998 | locus YJL166W, strain qcr8, active compounds read low 1.03 | locus YJL168C, strain set2, active compounds read low 0.98 | locus YJL187C, strain SWE1 (second series), active compounds read low 1 | locus YJL187C, strain SWE1, active compounds read low 1.01 | locus YJR043C, strain POL32, active compounds read low 1
